Source: PubChem BioAssay (National Center for Advancing Translational Sciences (NCATS))
In the library only some 0.54% were active in any assay of this set; here they are far more common.
pAkt inh = HTS Assay for Inhibitors of Akt Phophorylation: Primary Screen | activity change, % for hits at 50 µM | AID 651550, 2012 | Neuro2A IGF-stimulated pAkt S473 HTRF, 20 min; hits give low values | 0.32% of 360,000 active; in the data active means activity change below about -80%; inconclusive means mostly about -51% to -80%
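Neuro2A cells (4,500/well, DMEM with 0.5% FBS) were treated with compound at a single 50 µM final concentration, stimulated with 6 nM IGF for 20 min at 37 °C, and lysed. Phospho-Akt Ser473 was read by HTRF as 665/615 ratio ×10^4.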
IDH1 R132H inh = qHTS for Inhibitors of mutant isocitrate dehydrogenase 1 (IDH1): qHTS; Potency, µM (series often up to 76.6 µM), usual class: inhibitors; AID 602179, 2012; 0.093% of 390,000 active; IDH1-R132H enzyme, NADPH consumption, diaphorase/resazurin fluorescence; Isocitrate dehydrogenase [NADP] cytoplasmic (Homo sapiens), O75874; further: nearly all actives have a fitted effect of over 65% in size
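IDH1-R132H (0.5 ug/mL) preincubated 30 min with compound, then NADPH (0.016 mM) and alpha-KG (2 mM) added; 80 min at RT, pH 7.5. Remaining NADPH coupled via diaphorase/resazurin to fluorescence (540/590 nm); concentration-response curves normalized to no-enzyme control.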
MLL CXXC-DNA inh = qHTS Fluorescence Polarization Assay for Inhibitors of MLL CXXC domain - DNA interaction; AID 2662, 2010; 0.037% of 290,000 active; Potency, µM (doses to about 115 µM), actives largely listed as inhibitors; Histone-lysine N-methyltransferase 2A (Homo sapiens), Q03164; MLL-CXXC / FITC-HOXA9 DNA fluorescence polarization; active means well fitted inhibition curve with a large enough effect in the polarisation, with a control signal flat, not every such curve was filed as active; inconclusive means small, poorly fitted or top-dose-only effect, or effect the other way, or a change in a side signal; inactive means no such curve, though single readings can be large or run the other way; the % refers to the polarisation
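Steps: dispense CXXC domain solution (7 uM) → pin compounds or unlabeled HOX-A9 DNA control → 5 min ambient → add FLSN-HOX-A9 solution (50 nM) → spin → 30 min ambient → fluorescence polarization. Tris pH 7.5/NaCl/DTT/BSA buffer.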
Menin-MLL FL inh = qHTS Assay for Inhibitors Targeting the Menin-MLL Interaction in MLL Related Leukemias: Competition With Fluorescein Labeled MLL-derived Peptide | FP activity change, % at 61.4 µM | Fluorescence polarization, fluorescein-MLL peptide displacement from menin | 290,000 tested, under 10 active; active means well fitted curve in the direction sought with a large enough effect in the polarisation, not every such curve was filed as active; inconclusive means small, poorly fitted or top-dose-only effect, or effect the other way, or a change in a side signal; inactive means no such curve, though single readings can be large or run the other way; the % refers to the polarisation
Menin MLL FP TR = qHTS Assay for Inhibitors Targeting the Menin-MLL Interaction in MLL Related Leukemias: Competition With Texas Red Labeled MLL-derived Mutant Peptide; 0.23% of 270,000 active; Menin + Texas Red MLL mutant peptide, fluorescence polarization; Potency, µM (titrated, usually from 61.6 µM), most hits filed as inhibitors; AID 1768, 2009; active means well fitted inhibition curve with a large enough effect in the polarisation, with a control signal flat, not every such curve was filed as active; inconclusive means small, poorly fitted or top-dose-only effect, or effect the other way, or a change in a side signal; inactive means no such curve, though single readings can be large or run the other way; the % refers to the polarisation
Target sequence (O00255 whole entry, looked up): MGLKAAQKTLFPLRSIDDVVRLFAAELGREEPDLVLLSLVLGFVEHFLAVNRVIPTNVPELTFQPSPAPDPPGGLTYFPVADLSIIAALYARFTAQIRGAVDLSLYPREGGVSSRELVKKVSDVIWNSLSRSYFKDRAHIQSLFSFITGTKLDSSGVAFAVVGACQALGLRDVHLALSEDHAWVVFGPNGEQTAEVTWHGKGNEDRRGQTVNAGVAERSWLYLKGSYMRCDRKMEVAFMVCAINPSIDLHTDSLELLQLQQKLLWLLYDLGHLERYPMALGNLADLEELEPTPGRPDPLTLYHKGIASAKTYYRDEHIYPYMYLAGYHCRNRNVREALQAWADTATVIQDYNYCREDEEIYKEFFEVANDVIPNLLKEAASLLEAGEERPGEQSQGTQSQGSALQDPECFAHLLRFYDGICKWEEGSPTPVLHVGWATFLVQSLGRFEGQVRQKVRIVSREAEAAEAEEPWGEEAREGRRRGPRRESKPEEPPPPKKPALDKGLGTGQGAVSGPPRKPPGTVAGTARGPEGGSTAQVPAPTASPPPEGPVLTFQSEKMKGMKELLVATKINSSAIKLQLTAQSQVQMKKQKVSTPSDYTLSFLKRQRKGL
LDHA block = qHTS assay for inhibitors of human lactate dehydrogenase; L-lactate dehydrogenase A chain (Homo sapiens), P00338; AID 1347041, 2019; purified LDHA, NADH/diaphorase-resazurin fluorescence; hits give low values; 0.15% of 480,000 active; activity change, % (values are at about 110 or 230 µM); in the data active means activity change below about -30%; inconclusive means mostly about -25% to -30%
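Resorufin fluorescence (ex540/em590), read at 0 and 20 min after diaphorase/resazurin addition, reports the NADH left after a 5 min room-temperature reaction of 2 nM human LDH5 with 0.06 mM NADH and 0.2 mM pyruvate.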
Resorufin autofl = qHTS for Inhibitors of mutant isocitrate dehydrogenase 1 (IDH1): Cherrypicks Autofluorescence Interference. shares compounds with IDH1 R132H inh. inhibition of signal, % at 51.2 µM. AID 623980, 2012. 750 tested, under 10 active. Resorufin detection reagent fluorescence interference, cell-free
IDH1 WT = qHTS for Inhibitors of mutant isocitrate dehydrogenase 1 (IDH1): Cherrypicks in WT IDH1; shares compounds with IDH1 R132H inh; 9% of 750 active; Potency, µM (titrated, usually from 115 µM), actives largely listed as inhibitors; WT IDH1 enzyme, NADPH diaphorase/resazurin fluorescence; further: nearly all actives have a fitted effect of over 55% in size
mIDH1 confirm = qHTS for Inhibitors of mutant isocitrate dehydrogenase 1 (IDH1): Confirmation of Cherrypicks. IDH1 R132H enzyme, NADPH diaphorase/resazurin fluorescence. 83% of 750 active. shares compounds with IDH1 R132H inh. Potency, µM (titrated, usually from 76.6 µM), actives largely listed as inhibitors; further: nearly all actives have a fitted effect of over 50% in size
Numbers stand for hits; . = inactive; ? = inconclusive; / = not tested or not shown. Unless noted, the call rests on the fitted dose curve; in most records, active means well fitted curve in the direction sought with a large enough effect; inconclusive means small, poorly fitted or top-dose-only effect, or another doubt; inactive means no such curve, though single readings can be large; an effect the other way counts as inactive or inconclusive.

SMILES	pAkt inh	IDH1 R132H inh	MLL CXXC-DNA inh	Menin-MLL FL inh	Menin MLL FP TR	LDHA block	Resorufin autofl	IDH1 WT	mIDH1 confirm
COc1ccc(C(=O)CCC(=O)Nc2ccccc2C)cc1	/	.	/	/	/	.	/	/	/
Cc1ccc(N(C(=O)c2snc(C(N)=O)c2N)C(C(=O)NC2CCCC2)c2ccco2)cc1 (configuration not stated)	.	?	.	.	.	.	.	.	28µM
Cc1ccccc1/C=C/C(=O)c1ccc([N+](=O)[O-])o1	.	?	/	/	/	.	.	39.8µM	?
CC1=NOC(=O)/C1=C\c1ccc(-c2ccc(Br)cc2)o1	.	20.7µM	.	.	?	.	.	?	22.4µM
Cc1cc(NC(=O)CCC(=O)N(c2ccccc2F)C(C(=O)NC2CCCC2)c2ccccc2)no1 (configuration not stated)	.	?	.	.	.	.	.	.	25µM
NNc1cc(Cl)c(Cl)cc1Cl	/	/	/	/	/	.	/	/	/
O=C1NC(=S)NC1=Cc1ccccc1O	.	.	/	/	/	.	/	/	/
COc1cc(C2c3c(-c4cc(C)ccc4O)n[nH]c3C(=O)N2CCCO)ccc1OCCC(C)C (configuration not stated)	/	40µM	/	/	/	.	.	.	25µM
COc1ccc(-c2nn(-c3ccccc3)cc2/C=C2/SC(=S)N(CCC(=O)O)C2=O)c(C)c1	.	46µM	.	.	?	.	.	?	35µM
O=C(NCc1ccco1)C(c1ccccc1)N(C(=O)Cc1cccs1)c1ccccc1F (configuration not stated)	.	21µM	.	.	.	.	.	.	14µM
COC(=O)[C@@]12CCCCN1[C@H](c1ccc(-c3ccc(F)cc3)c(OC)c1)[C@@H]1C(=O)N(C)C(=O)[C@@H]12	.	40µM	/	/	/	.	.	.	6.3µM
O=c1c2ccccc2sn1-c1cccc(Cl)c1	.	.	/	/	/	.	/	/	/
O=C(COc1ccccc1/C=C\c1[nH]c(=O)[nH]c(=O)c1[N+](=O)[O-])Nc1ccccc1	.	41µM	?	.	.	.	.	?	40µM
COc1cc2c(O)c3c(c(-c4ccc5c(c4)OCO5)c2cc1OC)C(=O)OC3	.	?	.	.	.	.	.	?	25.1µM
Nc1nccnc1C(=O)NCc1ccnc(Oc2ccc(F)cc2)c1	/	/	/	/	/	.	/	/	/
CCN(C(=O)COc1ncnc2ccccc12)c1cccc2ccccc12	/	/	/	/	/	.	/	/	/
CCOC(=O)c1ccc(-n2c(=O)[nH]c3ccccc3c2=O)cc1	.	.	.	.	.	.	/	/	/
